{"source": "PubChem BioAssay (NCATS)", "note": "Inconclusive results are not listed. A call without a number means that no potency is given here. Calls of active or inactive are those of the source. Calls come from the whole dose curve; as a rule, active = well fitted cell-killing curve with a large enough effect; inconclusive = small, poorly fitted or top-dose-only effect, or effect the other way; inactive = no such curve, though single readings can be large or run the other way. Potency is the fitted concentration of half-maximal effect."}
{"assay": "Viability qHTS for spleen associated tyrosine kinase inhibitor (SYKi) naive MV4-11 cells (AID 1963823); note: nearly all actives have a fitted effect of over 40% in size", "settings": "MV4-11 AML viability, CellTiter-Glo luminescence, 72 h; series mostly up to 45 µM", "outline": "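Compounds were dispensed acoustically onto plates, MV4-11 cells (SYKi-naive) added at 500 per well, and plates incubated 72 hr at 37 C. CellTiter-Glo was added and luminescence measured after 10 min.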"}
{"smiles": "CC1=C(C)C(=O)OC(C(C)C2CCC3C4CC=C5CC(OC6OC(COC7OC(CO)C(O)C(O)C7O)C(O)C(O)C6O)CC(O)C5(C)C4CCC23C)C1", "note": "(configuration not stated)", "Potency": "inactive"}
{"smiles": "O=C(c1c(F)ccc(NS(=O)(=O)N2CC[C@@H](F)C2)c1F)c1c[nH]c2ncc(-c3cnc(C4CC4)nc3)cc12", "Potency": "6.51 µM (active)"}
{"smiles": "COC12CC3C(C(C)C1=CC(=O)O2)C(O)C(OC(C)=O)C1C(C)(C)C(OC(C)=O)CCC31C", "note": "(configuration not stated)", "Potency": "inactive"}
{"smiles": "COC(=O)C1=COC(O[C@@H]2O[C@H](COC(=O)/C=C/c3ccc(O)cc3)[C@@H](O)[C@H](O)[C@H]2O)C2C(CO)=CCC12", "note": "(some centres not stated)", "Potency": "inactive"}
{"smiles": "CC(C)C(C)C(O)C1CC23CC(=O)C4(O)C(=C2CCC3C1C)C=CC1(O)CC(O)CCC14C", "note": "(configuration not stated)", "Potency": "inactive"}
{"smiles": "COC(=O)C1=CO[C@@H](O[C@@H]2O[C@H](CO)[C@@H](O)[C@H](O)[C@H]2O)[C@H]2[C@@H]1[C@H](O)[C@H](O)[C@]2(C)O", "Potency": "inactive"}
{"smiles": "COc1cc(C[C@H]2COC(=O)[C@@H]2Cc2ccc(O)c(OC)c2)ccc1O", "Potency": "inactive"}
{"smiles": "O=C(Nc1nc2ccc([N+](=O)[O-])cc2s1)C1CCCCC1", "Potency": "20.6 µM (active)"}
{"smiles": "Oc1ccc2c(c1)OCC1(O)Cc3cc(O)c(O)cc3C21", "note": "(configuration not stated)", "Potency": "3.66 µM (active)"}
{"smiles": "O=C(O)CCc1cc2ccoc2cc1O[C@@H]1O[C@H](CO)[C@@H](O)[C@H](O)[C@H]1O", "Potency": "inactive"}
{"smiles": "C=C[C@H]1[C@H](O[C@@H]2O[C@H](CO)[C@@H](O)[C@H](O)[C@H]2O)OC=C(C(=O)OC)[C@H]1CC=O", "Potency": "inactive"}
{"smiles": "C=C(C(=O)O)C1CCC(C)C2CCC(=O)OC2(C)C1", "note": "(configuration not stated)", "Potency": "inactive"}
